{
  "source": "ChEMBL document CHEMBL1961873",
  "about": "“Compounds: GSK PKIS; Assays: Nanosyn kinase panel” (2012);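 also: reported figure is the mean percent inhibition of CHEK1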",
  "data": [
    {"biological_target": "T1, Serine/threonine-protein kinase Chk1 (Homo sapiens) (UniProt O14757)", "T1 sequence (whole entry)": "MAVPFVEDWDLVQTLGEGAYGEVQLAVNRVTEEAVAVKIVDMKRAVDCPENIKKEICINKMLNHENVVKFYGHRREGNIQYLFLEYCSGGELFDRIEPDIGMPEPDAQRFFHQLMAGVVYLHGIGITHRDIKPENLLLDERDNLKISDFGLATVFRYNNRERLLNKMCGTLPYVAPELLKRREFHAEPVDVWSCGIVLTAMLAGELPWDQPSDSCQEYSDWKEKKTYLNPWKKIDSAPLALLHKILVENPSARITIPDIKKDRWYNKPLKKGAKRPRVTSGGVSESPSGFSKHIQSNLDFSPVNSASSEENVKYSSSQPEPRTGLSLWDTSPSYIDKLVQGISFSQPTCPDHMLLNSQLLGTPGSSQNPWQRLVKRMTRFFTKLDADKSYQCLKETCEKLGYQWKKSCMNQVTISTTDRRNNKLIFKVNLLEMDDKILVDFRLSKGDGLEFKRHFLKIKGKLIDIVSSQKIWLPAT", "conditions": "at 0.1 µM", "units": {"inhibition": "%"}, "values": [
      {"compound": "O=C(Nc1n[nH]c2cc(-c3ccccc3)ccc12)C1CC1", "inhibition": 2.36},
      {"compound": "Cc1ccc(C(=O)NC2CCC2)cc1-c1ccc(C(=O)NCC2CC2)cc1", "inhibition": 2.53},
      {"compound": "O=C(Nc1n[nH]c2cc(-c3cc(F)ccc3F)ccc12)C1CC1", "inhibition": -0.4},
      {"compound": "CNC(=O)c1cncc(/C=C/c2c(C)cccc2C)c1", "inhibition": -0.79},
      {"compound": "O=C(Nc1n[nH]c2nc(-c3ccc(O)cc3)c(Br)cc12)C1CC1", "inhibition": 8.74},
      {"compound": "NS(=O)(=O)c1ccc(N/N=C2\\C(=O)Nc3ccc(-c4cnco4)cc32)cc1", "inhibition": -0.45},
      {"compound": "Fc1ccc(-c2ncn(CCCN3CCOCC3)c2-c2ccncc2)cc1", "inhibition": 2.08},
      {"compound": "C[C@@H](Oc1cc(-n2cnc3ccc(OCC4CCN(C)CC4)cc32)sc1C(N)=O)c1ccccc1Cl", "inhibition": 7.19},
      {"compound": "CCc1ccc(Oc2nccc(-c3c(-c4ccc(F)cc4)ncn3C3CCNCC3)n2)cc1", "inhibition": 4.54},
      {"compound": "COc1cccc(/C=N/Nc2ncnc3c2cnn3-c2cccc(OC)c2)c1", "inhibition": -0.79},
      {"compound": "COc1ccc2cc(-c3c(-c4ccncc4)nc(-c4ccc(S(C)(=O)=O)cc4C)n3C)ccc2c1", "inhibition": -2.73},
      {"compound": "CS(=O)(=O)CCNCc1ccc(-c2ccc3ncnc(Nc4ccc(OCc5ccccc5)c(Br)c4)c3c2)o1", "inhibition": 0.41},
      {"compound": "Fc1ccc(-c2ncn(C3CCNCC3)c2-c2ccnc(Oc3ccc(Oc4ccccc4)cc3)n2)cc1", "inhibition": 10.6},
      {"compound": "O=C1Nc2ccc(I)cc2C1=Cc1cc(Br)c(O)c(Br)c1", "inhibition": 0.05},
      {"compound": "COc1cc(Nc2ncc3c(C)nc(-c4cccc(Oc5ccccc5)c4)n3n2)cc(OC)c1OC", "inhibition": 3.9},
      {"compound": "CN1CCN(CCCNc2nc3ccc(Oc4ccc(NC(=O)Nc5cc(C(F)(F)F)ccc5F)cc4)cc3[nH]2)CC1", "inhibition": -0.5},
      {"compound": "COc1cc(Nc2ncc(-c3ccccc3)o2)cc(OC)c1OC", "inhibition": 1.58},
      {"compound": "COc1ccc(C2=C(N3CCc4ccccc43)C(=O)NC2=O)cc1", "inhibition": 3.53},
      {"compound": "Cc1ccc(C(=O)NC(C)C)cc1-c1ccc(C(=O)NCC2CC2)cc1", "inhibition": -1.72},
      {"compound": "NC(=O)c1cc(-c2ccc(F)cc2)cc(-c2ccncc2)c1N", "inhibition": 0.67},
      {"compound": "Clc1ccc(CNc2nccc(-c3cnn4ncccc34)n2)cc1", "inhibition": 2.84},
      {"compound": "O=C1Nc2ccccc2/C1=C/Nc1ccc(-n2cncn2)cc1", "inhibition": 1.77},
      {"compound": "Fc1ccc(-c2ncn(C3CCNCC3)c2-c2ccnc(Oc3ccc(F)c(F)c3)n2)cc1", "inhibition": -3.21},
      {"compound": "CN(c1ccc(NC(=O)Nc2c(Cl)cccc2Cl)cc1)c1ccnc(Nc2cccc(CS(C)(=O)=O)c2)n1", "inhibition": 1.99},
      {"compound": "NC(=O)Cc1ccccc1Oc1nccc(-c2c(-c3ccc(F)cc3)ncn2C2CCNCC2)n1", "inhibition": 0.75},
      {"compound": "CN(C)CCOc1ccc(-c2cc(-c3ccc4c(c3)CCC4=NO)c(-c3ccncc3)o2)cc1", "inhibition": -2.19},
      {"compound": "CN(C)c1ccc2c(c1)/C(=C/Nc1ccc(S(N)(=O)=O)cc1)C(=O)N2", "inhibition": 8.69},
      {"compound": "COc1cc(C)c(N(C)C(=O)CN(C)C)cc1Nc1nc(Nc2cccc(F)c2C(N)=O)c2cc[nH]c2n1", "inhibition": -4.87},
      {"compound": "O=C(NCC1CC1)c1ccc(-c2cccc(C(=O)NC3CC3)c2)cc1", "inhibition": -3.93},
      {"compound": "COc1cc(N2CCN(C(C)C)CC2)ccc1Nc1nc(Nc2ccc(F)cc2C(=O)NC[C@@H](O)CO)c2cc[nH]c2n1", "inhibition": 2.18},
      {"compound": "NC(=O)c1ccc(Oc2nccc(-c3c(-c4ccc(F)cc4)ncn3C3CCNCC3)n2)cc1", "inhibition": -2.66},
      {"compound": "COc1cc2ncn(-c3cc(OCCc4ccccc4)c(C(N)=O)s3)c2cc1OC", "inhibition": 1.61},
      {"compound": "CCc1cccc(CC)c1/C=C/c1cncc(C(=O)NC)c1", "inhibition": 3.68},
      {"compound": "COc1ccc2cc(-c3c(-c4ccncc4)nc(-c4ccc([S+](C)[O-])cc4C)n3C)ccc2c1", "note": "(centres undefined)", "inhibition": -4.29}
    ]}
  ]
}
